Our source for the Potency values is PubChem BioAssay AID686978 (National Center for Advancing Translational Sciences (NCATS), 2013).

The campaign covered roughly 420,000 compounds. About 64,000 (15%) were called active. Another 27% or so got no clear call; they are omitted. Calls follow the shape of the dose curve; as a rule, active = well fitted inhibition curve with a large enough effect; inconclusive = small, poorly fitted or top-dose-only effect; inactive = flat fitted curve, though single readings scatter. These entries were drawn from the full list. Where a call stands in place of a potency, no number is given.
Potency is read from the fitted curve at half-maximal effect.

The nature of this assay: qHTS for Inhibitors of human tyrosyl-DNA phosphodiesterase 1 (TDP1): qHTS in cells in absence of CPT. Also: nearly all actives have a fitted effect of over 55% in size. Conditions: DT40 Tdp1-/- hTDP1 cells, no CPT, ATP luminescence, 48 h; activity change, negative = growth inhibition: at 46.2 µM (top of the series). The method in brief:
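DT40 Tdp1-/-;hTDP1 cells, no CPT (DMSO vehicle only), 400 cells/well; compounds pin-transferred; ≥48 hr, 37 °C; CellTiter-Glo 30 min RT dark, luminescence read.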
For orientation: In qHTS, concentration-response curves come from the screen itself.
As to `Cc1cccc(N2C(=O)N3[C@H](c4ccc(F)cc4)[C@@H]4C(=O)N(C5CCCCC5)C(=O)[C@@H]4[C@]3(Cc3ccccc3)C2=O)c1`, the Potency entry is “inactive”.
Consider `OCC1(CCc2ccccc2)CCN(Cc2ccc3nsnc3c2)CC1`, for which the Potency result was “inactive”.
The same measure for `CC(C)(C)NC(=O)C(c1ccncc1)N(C(=O)CNC(=O)c1ccco1)c1ccc2c(c1)OCO2` (stereo not drawn): “inactive”; for `CCN(CC)C(=O)C1=C(C)N(Cc2ccc(F)cc2)C(=O)C(CC(=O)NC2CCCC2)C1` (stereo not drawn): “inactive”.
Under `Cc1nn2c(=O)cc(COC(=O)c3ccc(NC(=O)C(C)(C)C)cc3)nc2s1` stands 18.4 µM (active).
Under `O=C(NCc1ccccc1Cl)C1CCC(CNc2c(N3CCCCC3)c(=O)c2=O)CC1` (stereo not drawn) stands “inactive”.
For the compound `COc1ccc(NC(=O)CSc2nnnn2-c2cccc(OC)c2)cc1`, the Potency result was “inactive”.
Under `COCC(C)n1c(C)cc(C(=O)CSc2cc(C)c3ccccc3n2)c1C` (stereo not drawn) stands 16.4 µM (active); under `CCOP1(=O)C=C(C(C)(C)C)OC1c1ccc(F)cc1` (stereo not drawn), “inactive”.
The same measure for `COc1ccc2nc(N3CCN(C(=O)c4ccc([N+](=O)[O-])o4)CC3)sc2c1`: 20.6 µM (active); for `Cc1cc(C(=O)COC(=O)CNC(=O)c2ccc(F)cc2)c(C)n1Cc1ccco1`: “inactive”.
The same measure for `Cc1ccc(NC(=O)Nc2nnc(-c3ccncc3)s2)cc1`: 11.6 µM (active); for `CCc1ccc(NC(=O)CN2C(=O)COc3ccc(S(=O)(=O)N4CCCC4)cc32)cc1`: “inactive”.
For the compound `CCCc1nnc(NC(=O)c2cccs2)s1`, the Potency entry was “inactive”.
The same measure for `O=C(Nc1nnc(C2CC2)s1)C1=NN(C2CCS(=O)(=O)C2)C(=O)CC1` (stereo not drawn): “inactive”; for `COc1cc(OC)c(C(=O)NC2CC(C)(C)NC(C)(C)C2)cc1OC`: “inactive”.
Under `CCOC(=O)N1CCN(CCC(=O)Nc2ccccc2)CC1` stands “inactive”; under `CN=C1SC(CC(=O)Nc2ccc(C(=O)O)cc2)C(=O)N1C` (stereo not drawn), “inactive”; under `Cc1c(C=O)c2ccccc2n1CC(=O)O`, “inactive”.
Under `COc1cc(OC)cc(-c2nc3nc(C)c(CCC(=O)Nc4ccccc4)c(C)n3n2)c1` stands 29.1 µM (active); under `O=C(Nn1cnnc1)c1ccc([N+](=O)[O-])cc1`, “inactive”.
As for `CSC1=NCCN1C(=O)c1ccc(S(=O)(=O)N2CCOCC2)cc1`, the Potency entry was “inactive”.
`Cc1ccc(/C=N/NC(=O)CNC(=O)COc2ccccc2)o1`: the Potency entry is “inactive”.
The same measure for `c1csc(-c2nnc(COc3ccc4c(c3)OCO4)o2)c1`: “inactive”.
The same measure for `CS(=O)(=O)N1CCC2(CCN(c3ccncc3)CC2)CC1`: “inactive”; for `Cc1cc(C(=O)N2CCN(c3ccccn3)CC2)c(C)o1`: 12.6 µM (active); for `COc1cc(C2C(C(=O)Nc3ccccc3OC)=C(C)Nc3ncnn32)ccc1O` (stereo not drawn): “inactive”.
In the case of `COc1ccc(C(C(=O)NCC2CCCO2)N(C(=O)Cn2nnc3ccccc32)c2ccc(NC(C)=O)cc2)cc1OC` (stereo not drawn), the Potency result is “inactive”.
